# From the OligoGym collection
# Molecular target: C9orf37
# Assay: pooled miR-30 sensor sort-seq; sequence = guide strand
# Conditions: shRNA
# Also: reference of the scale not given here.
row,Sequence,sensor-assay potency score (higher = more potent)
1,TCTGTGGAACAGCATTTCTCAA,-1.65
2,AAATGCACAGGACCAGGCCGGG,-1.34
3,TCAAATTCCAGTTCTCCTTTAG,-1.07
4,TATCTATAAAATGCACAGGACC,-1.69
5,ATGGTGGTGAAGAAGGCTCTGG,-0.917
6,TTATCTATAAAATGCACAGGAC,-1.03
7,TTCTCCTTTAGGGCGAAGGGGT,-1.42
8,TCCAGTTCTCCTTTAGGGCGAA,-0.959
9,TTTGTCAGTTACCTTATCTATA,-0.888
10,TACCTTATCTATAAAATGCACA,-0.634
11,TTACCTTATCTATAAAATGCAC,-0.752
12,TTCTGTGGAACAGCATTTCTCA,-0.352

# Molecular target: C9orf72
# Assay: as above
# Conditions: shRNA
row,Sequence,sensor-assay potency score (higher = more potent)
1,TACATCTATAGCACCACTCTCT,-0.415
2,TTGACATCCACATCTATGTGTG,-0.37
3,TACAGTAATTCTACACACCAAA,-0.818
4,TATGCATCCATATTCTTCCTTT,-0.33
5,TAATCTATCAACACACACTCTA,0.268
6,TATTTCTTCAGGAACACTGTGT,0.74
7,TTACAGGAATCACTTCTCCAGT,-1.29
8,TATATTGTAAACATAGGTCTGT,0.698
9,TTTCACTAGAGTGTCTCTGTGT,0.565
10,TTAATCTATCAACACACACTCT,-0.521
11,TAAAATAAACAAAACACCCTAA,0.0855
12,TAAATCAAGGTCTATCTTCAGG,-0.851
